# VP16 counter = inhibits Gal4-VP16 luciferase reporter, ROR gamma counter-screen. 310,000 compounds, 3.5% hits. Potency, µM (doses to about 53.6 µM), hits mostly inhibitors. Drosophila S2 Gal4-VP16 UAS-luciferase, luminescence, 20 h;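 note: Gal4-VP16 expression switched on by copper sulfate through the metallothionein promoter; nearly all actives have a fitted effect of over 50% in size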
# RORg inh = inhibitors of mouse ROR gamma transcriptional activity. Drosophila S2 Gal4-RORgamma UAS-luciferase reporter, 20 h. Potency, µM (highest dose often 53.6 µM), usual class: inhibitors. 310,000 compounds, 5.4% hits; note: nearly all actives have a fitted effect of over 60% in size
#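 A Gal4/UAS one-hybrid system in insect cells: metallothionein-promoter Gal4–ROR gamma fusion plus Photinus luciferase reporter. Copper sulfate 700 uM final, 20 hr ambient incubation, luminescent detection after 10 min with reagent.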
# TDP1 cell CPT = DT40-hTDP1 cell growth loss with CPT; chicken DT40 Tdp1-/-;hTDP1 cells + 20 nM CPT, ATP luminescence, 48 h; AID 686979; Potency, µM (titrated, usually from 46.2 µM), most hits filed as inhibitors; 420,000 compounds, 12% hits; note: nearly all actives have a fitted effect of over 55% in size
#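 Cell growth measured by CellTiter-Glo luminescence after a minimum 48 h, 37 C compound exposure with 20 nM CPT in Tdp1-knockout DT40 cells stably expressing hTDP1, seeded 400/well; qHTS titration format.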
# TDP1 block = TDP1 (human) enzyme inhibition | Q9NUW8 | recombinant TDP1, AlphaScreen DNA substrate cleavage | Potency, µM (top dose mostly 130 µM), usual class: inhibitors | 350,000 compounds, 0.28% hits | AID 485290; note: nearly all actives have a fitted effect of over 40% in size
# Target sequence (Q9NUW8 whole entry, looked up): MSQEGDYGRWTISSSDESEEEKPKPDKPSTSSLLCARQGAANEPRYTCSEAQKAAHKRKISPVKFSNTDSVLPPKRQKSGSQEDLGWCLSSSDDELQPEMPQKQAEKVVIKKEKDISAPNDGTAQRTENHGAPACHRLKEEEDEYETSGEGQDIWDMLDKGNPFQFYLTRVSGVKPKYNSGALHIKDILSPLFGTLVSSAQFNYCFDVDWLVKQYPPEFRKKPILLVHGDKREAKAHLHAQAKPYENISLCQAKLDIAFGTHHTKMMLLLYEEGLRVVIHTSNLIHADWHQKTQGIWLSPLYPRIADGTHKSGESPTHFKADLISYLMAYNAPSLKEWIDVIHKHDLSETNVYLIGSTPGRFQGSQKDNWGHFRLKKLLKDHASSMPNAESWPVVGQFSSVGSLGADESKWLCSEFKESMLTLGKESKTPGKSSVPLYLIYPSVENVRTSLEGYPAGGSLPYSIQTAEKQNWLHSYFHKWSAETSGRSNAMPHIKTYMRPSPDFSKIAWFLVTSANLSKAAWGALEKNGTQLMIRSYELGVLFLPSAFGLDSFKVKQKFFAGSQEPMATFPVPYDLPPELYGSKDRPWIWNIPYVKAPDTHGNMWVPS
#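 Steps: enzyme plus compound, 15 min RT; add biotin/phosphotyrosine-FITC oligonucleotide (15 nM final), react 5 min; add donor/acceptor beads (10 ug/ml final), 10 min; read AlphaScreen. Tdp1 at 1 nM final.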
# TDP1 cell noCPT = qHTS for Inhibitors of human tyrosyl-DNA phosphodiesterase 1 (TDP1): qHTS in cells in absence of CPT | DT40 Tdp1-/- hTDP1 cells, no CPT, ATP luminescence, 48 h | Potency, µM (highest dose often 46.2 µM), usual class: inhibitors | 420,000 compounds, 15% hits | AID 686978, 2013; note: nearly all actives have a fitted effect of over 55% in size
#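 DT40 Tdp1-/-;hTDP1 cells, no CPT (DMSO vehicle only), 400 cells/well; compounds pin-transferred; ≥48 hr, 37 °C; CellTiter-Glo 30 min RT dark, luminescence read.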
# Hits are given with their value; . = inactive; ? = inconclusive; / = no result given; ! = not confirmed by another sample; [ ] = remark or other dose. Hits are enriched below; roughly 19% of the tested compounds scored in any of these assays. Calls come from the whole dose curve; as a rule, active = well fitted curve in the direction sought with a large enough effect; inconclusive = small, poorly fitted or top-dose-only effect, or another doubt; inactive = no such curve, though single readings can be large; an effect the other way counts as inactive or inconclusive.
SMILES,VP16 counter,RORg inh,TDP1 cell CPT,TDP1 block,TDP1 cell noCPT
Cc1cc(C)c(NC(=O)CN(C2CCCCC2)C2CCCCC2)c(C)c1,.,.,23µM,.,16µM
COc1ccc2ccccc2c1CNC(C)CCc1ccccc1 (stereo not given),.,.,9.2µM,.,?
COc1ccc(-c2cc(C(=O)OCC(=O)N3CCOCC3)c3ccccc3n2)cc1,/,/,.,.,?
COc1cc(C2N(c3cc(C)on3)C(=O)C3CCCN32)cc(OC)c1OC (stereo not given),.,.,.,.,.
Cc1nc2ccn(Cc3cccs3)c(=O)c2cc1C(=O)N1CCN(c2ccccc2F)CC1,/,/,?,.,?
COc1ccccc1-c1cnn2c(NCCc3ccccc3)cc(C)nc12,?,.,.,/,?
COC(=O)c1ccccc1NC(=O)C1=CC(c2ccc3c(c2)OCO3)=NS(=O)(=O)N1C,/,/,.,.,.
CCc1cccc(C)c1NC(=S)NCCc1c(C)[nH]c2ccc(C)cc12,5.6µM,2.2µM,10µM,.,21µM
COC(=O)C1=C(C)N(C)C(C)=C(C(=O)OC)C1c1ccccc1C,.,.,?,.,?
COc1cccc(C(=O)Nc2ccccc2-c2nnc(-c3cc(OC)ccc3Br)o2)c1,/,/,?,.,?
CCc1cccc(NC(=O)C2CCN(S(=O)(=O)c3c(C)noc3C)CC2)c1,.,.,.,.,.
O=C1c2cccc3c([N+](=O)[O-])ccc(c23)C(=O)N1c1ccccn1,.,.,3.7µM,.,2.9µM
COc1ccc(OC)c(-c2cc(C(=O)NC(C)c3ccccc3)no2)c1 (stereo not given),/,/,4.1µM,.,4.1µM
CC1=NN2C(=N)/C(=C\c3cc(C)n(Cc4ccccc4)c3C)C(=O)N=C2S1,.,.,.,.,25.9µM
COc1ccccc1C1C(C(=O)c2cc3ccccc3o2)=C(O)C(=O)N1c1cc(C)on1 (stereo not given),.,.,.,.,?
COC(=O)c1sccc1NC(=S)N1CCN(c2ccc(F)cc2)CC1,.,.,?,.,.
COC(=O)CCC(=O)c1oc2ccc(Cl)cc2c1NC(=O)CCCN1C(=O)c2ccccc2C1=O,.,.,.,.,.
CCc1ccc(C(c2ccc(CC)cc2)C(Cl)Cl)cc1,.,.,.,20µM!,.
O=[N+]([O-])c1ccc(N/N=C/c2c[nH]c3ccccc23)cc1,.,?,?,.,16.4µM
CCN1CCN(Cc2ccc(NC(=O)c3ccc(C)c(NC(=O)c4c[nH]c5cc(C(F)(F)F)ccc5c4=O)c3)cc2C(F)(F)F)CC1,11µM,6.3µM,4.6µM,.,4.1µM
COC(=O)CC(NC(=O)c1ccc(C)cc1)c1ccccc1 (stereo not given),.,8.91µM,.,.,.
CCOC(=O)[C@H]1[C@H]2COc3ccc(Cl)cc3[C@@H]2N2C(=O)c3ccc(F)cc3NC(=O)[C@@]12C,/,/,?,.,?
S=c1[nH]nc(-c2ccncc2)n1Cc1ccco1,.,.,.,.,.
CCN(CC)S(=O)(=O)c1ccc(NC2c3ccccc3C(=O)N2Cc2ccco2)cc1 (stereo not given),.,?,20.6µM,.,11.6µM
CCc1cc(C(=O)c2ccc(OC)cc2)c(NC(=O)CC(C)(C)CC(=O)O)s1,.,.,.,/,.
SMILES,VP16 counter,RORg inh,TDP1 cell CPT,TDP1 block,TDP1 cell noCPT
CC1CCCN(S(=O)(=O)c2ccc(NC(=O)CN3CCN(C)CC3)cc2)C1 (stereo not given),.,.,?,.,.
C/C(=N\Nc1ccc([N+](=O)[O-])cc1)c1ccc(O)cc1,.,?,?,.,?
O=C(NN=c1c(=O)c2ccccc2c1=O)c1ccccc1,?,.,18µM,.,18µM
O=C1c2cccnc2C(O)N1Cc1ccc(F)cc1 (stereo not given),.,.,.,.,.
O=S(=O)(Nc1cc(F)ccc1F)c1cccc2nonc12,.,.,.,.,.
Cc1ccc(SCC(=O)Nc2ccc3oc(-c4ccc(F)cc4)nc3c2)cc1,/,/,?,.,?
CCCCC(NC(C)=O)c1nc2ccccc2[nH]1 (stereo not given),.,.,.,.,.
COc1cccc(C(=O)Nc2ccc(-c3nnc(-c4ccco4)o3)cc2)c1,.,.,?,.,10µM
Cc1ccc(CNC(=O)Nc2ccccc2)cc1,?,.,?,.,.
CC(C)CC(=O)Nc1nc(-c2ccc(S(=O)(=O)N3CCOCC3)cc2)cs1,/,/,13µM,.,16µM
COc1cccc(-c2nc(CS(=O)(=O)CC(=O)N3CCN(c4ccccc4)CC3)c(C)o2)c1,/,/,?,.,23µM
Cc1ccc(NC(=O)c2cc3nc(C)cc(C)n3n2)cc1,10µM,6.3µM,.,.,.
COc1cc(C(=O)Nc2ccc(NC(=O)c3cccc(Cl)c3)nc2)cc(OC)c1OC,.,.,26µM,.,8.2µM
CC(=O)c1ccc(N2CCN(c3ccc(C(F)(F)F)cn3)CC2)cc1,.,?,.,.,?
COc1ccc(CN2CCN(CCCc3ccccc3)C(CCO)C2)c(OC)c1 (stereo not given),.,.,?,/,?
Cc1cccc(NC(=O)c2cccc3c2C(=O)c2ccccc2-3)c1,.,.,.,.,.
O=C(COC(=O)c1cc([N+](=O)[O-])ccc1N1CCOCC1)Nc1ccc(Cl)cc1,.,.,.,.,?
Cc1cc(C)cc(Cn2ncc(Cl)c(Cl)c2=O)c1,11µM,?,8.2µM,.,12µM
Cc1cc(N/N=C/c2ccc(O)c(C)c2O)nc(-c2ccccc2O)n1,.,.,13µM,.,9.2µM
CCn1c(/C=C/c2ccccc2Cl)nc2ccccc2c1=O,.,.,?,/,16µM
CN(C)C1=NC[C@H](Cc2ccccc2)N1CCc1cccc(F)c1,/,/,?,.,?
CC(=O)c1cnc2nc(SCc3cccc(C)c3)nn2c1C,.,?,?,/,15µM
COc1ccc(CCNc2oc(-c3cccc4ccccc34)nc2P(=O)(OC)OC)cc1OC,.,.,?,.,15µM
O=C(COC(=O)c1cccnc1Cl)c1ccc(OC(F)F)cc1,.,.,.,.,.
CCCCOc1ccc(-c2cn3ccccc3n2)cc1[N+](=O)[O-],.,.,?,.,26µM

# Screening results (PubChem)
